# A selection: hits, their analogues and other compounds. The true share with any hit is near 14%.
# Pf growth 48h = inhibits P. falciparum growth in the first generation, 48 h | 310,000 tested, 5.9% active | P. falciparum luciferase growth in erythrocytes, 48 h | Potency, µM (titrated, usually from 28.7 µM), inactives show at the highest dose activity change, negative = inhibition, actives largely listed as inhibitors; note: potency is the fitted concentration of half-maximal effect
#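 Luminescence readout; reporter = integrated firefly luciferase in P. falciparum. RBC culture at 2% hematocrit, 0.1% parasitemia final, 37 C/5% CO2; decreased signal taken as growth inhibition.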
# Sm TGR inh = inhibitors of Schistosoma mansoni thioredoxin glutathione reductase; 360,000 tested, 3% active; purified TGR, DTNB reduction, TNB absorbance 405 nm; Q962Y6; Potency, µM (series often up to 114 µM), without a hit: at the top dose activity change, negative = inhibition, actives largely listed as inhibitors; note: potency is the fitted concentration of half-maximal effect; nearly all actives have a fitted effect of over 60% in size
#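 Kinetic colorimetric format: TGR-catalysed, NADPH-driven DTNB reduction monitored via TNB absorbance. Enzyme dispensed at 20 nM; compound exposure 15 min at room temperature before reaction start.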
# Giardia FBPA inh = inhibitors of Giardia lamblia fructose-1,6-bisphosphate aldolase | 290,000 tested, 0.71% active | A8B2U2 | purified Giardia FBPA | Potency, µM (series often up to 59.6 µM), without a hit: at the top dose activity, negative = inhibition, usual class: inhibitors; note: potency is the fitted concentration of half-maximal effect; nearly all actives have a fitted effect of over 55% in size
# Target sequence (A8B2U2 whole entry, looked up): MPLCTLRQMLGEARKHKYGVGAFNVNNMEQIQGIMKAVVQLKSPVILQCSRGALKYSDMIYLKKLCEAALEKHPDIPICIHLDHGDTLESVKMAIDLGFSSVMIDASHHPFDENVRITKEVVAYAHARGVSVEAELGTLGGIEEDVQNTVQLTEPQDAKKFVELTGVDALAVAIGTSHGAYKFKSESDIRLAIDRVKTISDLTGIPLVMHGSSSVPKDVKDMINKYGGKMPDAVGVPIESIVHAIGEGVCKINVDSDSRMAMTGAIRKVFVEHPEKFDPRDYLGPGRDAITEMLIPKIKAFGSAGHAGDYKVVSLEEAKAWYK
#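 Giardia FBPA (40 nM reagent) was preincubated 10 min at RT with compound (up to 57.5 uM final), then substrate plus GAPDH/TPI/NAD/arsenate coupling system with diaphorase/resazurin was added; resorufin fluorescence (525/598 nm) was read after 20 min.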
# HCMV antiviral = inhibitors of human cytomegalovirus; HFF cells, HCMV-luciferase reporter, 72 h; hits give low values; AID 1259415; activity change, negative = inhibition, % at 57.5 µM; 410,000 tested, 4.5% active; in the data active = activity change below about -60%; inconclusive = no clear call, values can overlap the other calls; inactive = above about -39%
#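 Two compound doses tested in HFFs infected with HCMV-luciferase, MOI 1 PFU/cell, 72 h at 37C. Lysate luminescence read with OneGlo; data normalized against buffer-only and 10uM Salinomycin inhibitor controls.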
# Pf growth 96h = P. falciparum growth inhibition at 96 hour, primary screen for plastid delayed-death inhibitors. Potency, µM (highest dose often 28.7 µM), for inactives: top-dose activity change, negative = inhibition, most hits filed as inhibitors. P. falciparum luciferase reporter growth, 96 h. 320,000 tested, 6.9% active; note: potency is the fitted concentration of half-maximal effect
#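 Parasite growth measured via integrated firefly luciferase reporter in P. falciparum. Infected erythrocytes at 2% hematocrit, 0.05% parasitemia final were treated 96 hours at 37 C under 5% CO2, and luminescence was read.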
# Numbers without * were called inactive; ? = inconclusive; . = not tested or not shown; + = active, no number; ! = a repeat was not active; [ ] = remark or other dose. Unless noted, calls come from the whole dose curve; as a rule, active = well fitted curve in the direction sought with a large enough effect; inconclusive = small, poorly fitted or top-dose-only effect, or another doubt; inactive = no such curve, though single readings can be large; an effect the other way counts as inactive or inconclusive. % is set by controls: 0 for no effect and ±100 for the full control effect.
SMILES,Pf growth 48h,Sm TGR inh,Giardia FBPA inh,HCMV antiviral,Pf growth 96h
O=C(NCC1CCCO1)c1sc(=S)n2c1[nH]c(=O)c1ccc(C(=O)N3CCCCC3)cc12 (centres undefined),10µM*,-1%,-5%,33,?
CC(Cc1ccccc1)NCc1ccccc1Cl (centres undefined),2%,.,.,.,15%
C/C(=N/NC(N)=S)c1ccc(Br)s1,15µM*,-13%,-22%,?,-3%
OCC1OC(n2cnc3c(NCc4ccccc4O)ncnc32)C(O)C1O (centres undefined),.,.,.,-100*,.
CCCCN1C(C)=CC(=C2C(=O)c3ccccc3C2=O)C=C1C,300%,3%,-3%,35,-18%
O=C(Nc1cccc([N+](=O)[O-])c1)c1ccc2c(c1)OCCO2,219%,-1%,-17%,-107*,?
CN1CCN(C(=O)CCN2C(=O)/C(=C\c3ccc(Cl)cc3Cl)SC2=S)CC1,10µM*,-13%,26%,-18,3.3µM*
CCN(CC)S(=O)(=O)c1ccc(/C=C/C(=O)Nc2ccccc2N2CCOCC2)cc1,?,4%,5%,-16,?
CCOc1ccc(-n2c(SCC(=O)N3CCCC3)nc3c([nH]c4ccccc43)c2=O)cc1,.,6%,.,37,.
Cc1ccccc1-n1cnc2c(sc3nc(N4CCOCC4)c4c(c32)CCCC4)c1=O,10µM*,8%,-12%,-89*,?
CN(CCc1ccccc1)C(=O)c1ccc(NC(=O)Cc2ccc(NC(=O)C3CCN(C(=O)c4ccccc4)CC3)cc2)cc1,.,.,.,-63*,.
CC1CCN(c2ccc(C=O)o2)CC1,-26%,.,4%,-20,0.23µM*
CCOC(=O)CNc1nnc(SCC(=O)OCC)[nH]c1=O,12%,56µM*,6%,18,61%
CCOc1ccc(OCC)c(NC(=O)C2CCN(S(=O)(=O)c3cccc4nonc34)CC2)c1,.,4%,2%,-11,13µM*
c1coc(CSc2ncnc3c2oc2ccccc23)c1,132%,-29%,2%,18,152%
Cn1cccc1C(=O)N1CCC2(CCCN(Cc3nccs3)C2)CC1,.,.,-1%,.,.
CCCC[C@]12Cc3ccccc3[C@H](O1)C1=C(O2)C(=O)c2ccccc2C1=O,?,1%[22.9 µM],21%[12.9 µM],.,0.85µM*
Cc1ccc(C(=O)OCC(=O)NNC(=O)c2cccs2)c(O)c1,-2%,12%,.,6,34%
CC(C)(C)c1ccc(-c2cc(-c3ccccc3O)[nH]n2)cc1,0%,-21%,-2%,-95*,-12%
O=[N+]([O-])c1cc([N+](=O)[O-])c(Oc2cccc(Cl)c2Cl)cc1NN1CCCCC1,-10%,0%,11%,-9,?
C=CCNS(=O)(=O)c1cc(S(=O)(=O)NCC=C)c(OC)cc1OC,236%,-1%,6%,4,2.9µM*
Cc1ccc(S(=O)(=O)N2CCN(C(=O)c3ccccn3)CC2)cc1,-7%,-7%,2%,4,20%
O=C1OC(c2ccccc2)(N(Nc2ccccc2)c2ccccc2)c2ccccc21 (centres undefined),.,.,.,-7,.
Cc1c(C(=O)N(Cc2ccccc2F)C2CCS(=O)(=O)C2)oc2ccc(F)cc12 (centres undefined),.,2%,.,9,.
CCCC[n+]1ccn(-c2nc3ccccc3nc2[N-]S(=O)(=O)c2cccs2)c1,?,18%,?,4,5.9µM*
SMILES,Pf growth 48h,Sm TGR inh,Giardia FBPA inh,HCMV antiviral,Pf growth 96h
COc1ccc(C(=O)NC2CCCCC2)cc1OC1CCN(C(C)C)CC1,?,-25%,.,?,6.6µM*
COc1ccc(-c2cc(C(C)=O)c(C)n2CCC(=O)Nc2ccc(C)c(Cl)c2)cc1,.,6%,.,+,.
O=c1[nH]nnc2cc(Cl)ccc12,.,.,.,25,.
CN(c1ccccc1)c1nc(N)c([N+](=O)[O-])c(N2CCCCC2)n1,5%,6%,-5%,56,18%
COc1ccc(Nc2nc3[nH]c(=O)cc(O)c3s2)cc1,?,-5%,?,-25,?
O=C(CN1CCN(S(=O)(=O)c2ccc(F)c(Cl)c2)CC1)N1CCc2ccccc2C1,.,.,.,-25,.
CSc1ncc(/C=C2/C(=O)NC(=O)N(c3ccc(C(C)C)cc3)C2=O)cn1,-7%,11µM*,6%,38,-30%
COc1cccc(-c2nc(CS(=O)(=O)CC(=O)NCCc3ccc(OC)cc3OC)c(C)o2)c1,?,25µM*!,2%,-26,5%
COc1ccc(-c2nn(CC(=O)NCCc3ccccc3)c(=S)n2C)cc1,-10%,-14%,8%,-96*,?
N#CC(=C(O)CN1CCN(c2ccccc2F)CC1)c1nc(-c2ccc(Cl)cc2)cs1,.,.,.,-17,.
CC(C)NC(=O)c1ccc(-c2cccc(C(F)(F)F)c2)o1,-4%,0%,4%,5,?
Cc1ccc2nc(C(=O)N3CCc4c([nH]c5ccccc45)C3c3ccccn3)cn2c1 (centres undefined),11%,12%,3%,-16,9.3µM*
CCOC(=O)c1sc(NC(=O)c2cccc(S(=O)(=O)N(CC)CC)c2)cc1C,.,3%,1%,27,2.1µM*
COc1ccc(NC(=O)c2cccc(S(=O)(=O)N3CCCCCC3)c2)cc1,?,1%,15%,-88*,6%
Cc1cc(N/N=C/c2cccc(Cl)c2)nc(NCc2ccccc2)n1,0.83µM*,-13%,1%,-2,?
CN(C(=O)/C=C/c1ccc(F)cc1)C1CCCCC1,.,.,.,36,.
Cc1cccc(NC(=O)CSc2nc3c(oc4ccccc43)c(=O)n2-c2ccccc2)c1C,.,-1%,.,-28,.
Cc1[nH]c2ccccc2c1C(=O)C(=O)N1CCCc2ccccc21,?,8%,-30%,-36,10µM*
Cc1ccc(N2C(=O)/C(=C/c3ccco3)SC2=S)cc1,13%,-12%,-23%,5,-20%
COc1cccc(C(C(=O)NCc2ccccc2)N(C(=O)c2csnn2)C2CC2)c1 (centres undefined),13%,0%,4%,-1,-1%
O=C(CN1C(=O)C2CC=CCC2C1=O)Nc1nc2ccccc2[nH]1 (centres undefined),10%,4%,1%,?,19µM*
